Sampled rows, rich in hits. Any-hit rate of the full collection: about 4.2%.
SMARCA2 activ = SMARCA2 (BRM) function activators, primary screen, cell-based, luminescence, high throughput; AID 652017, 2013; MG213 cells, MMTV-luciferase reporter, dexamethasone, overnight; activation, % at 9.1 µM; 370,000 tested, 1% active; in the data active = activation above about 7.8%;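 also: 0% = vehicle wells and 100% = reference activator wells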
DAX1 inh = DAX1 (NR0B1) inhibitors on StAR promoter, primary screen, cell-based, luminescence, SF-1 (NR5A1), full-length DAX-1. AID 652010, 2013. 370,000 tested, 1.1% active. inhibition, % at 6.8 µM. HEK293T StAR-luciferase reporter, SF-1/DAX-1 repression relief;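 active = inhibition above the mean over all tested compounds plus 3 SD, cut at about 3.6% in these data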;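 also: 0% = DAX-1 cells with DMSO and 100% = cells lacking DAX-1 with DMSO; higher inhibition means more luminescence from relief of DAX-1 repression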
ssDAF12 agonist = S. stercoralis DAF-12 nuclear receptor activators, primary screen, cell-based, luminescence, HEK293, GRIP1 co-expression, lit1-tk-luc; Nuclear hormone receptor DAF-12 (Strongyloides stercoralis); HEK293 ssDAF-12/GRIP1 lit1-tk-luc reporter; % of 3 µM dafachronic acid response; activation, % at 6.8 µM; 370,000 tested, 1% active; AID 652126, 2013;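 active = activation above the mean over all tested compounds plus 3 SD, cut at about 0.9% in these data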;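 also: 0% = DMSO-only wells and 100% = 3 µM delta7-dafachronic acid wells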
hcDAF-12 act = H. contortus DAF-12 nuclear receptor activators, primary screen, cell-based, luminescence, HEK293, lit1-tk-luc reporter; 370,000 tested, 1.4% active; HEK293 hcDAF-12 lit1-tk-luc reporter; 0% DMSO, 100% Δ7-dafachronic acid; activation, % at 6.8 µM;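 active = activation above the mean of all tested compounds plus 3 SD, cut at about 5.5% in these data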;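 also: 100% = response to 3 µM Δ7-dafachronic acid high control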
hgDAF-12 ag = H. glycines DAF-12 receptor agonists, primary screen, cell-based, luminescence, HEK293, GAL4 fusion, UAS-luciferase; Nuclear hormone receptor DAF-12 (Heterodera glycines), GAL4 fusion; activation, % at 6.8 µM; HEK293 GAL4-hgDAF12 UAS-luciferase reporter, agonist luminescence; normalized to butyrate control; 370,000 tested, 1.8% active;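 active = activation above a cutoff set at the mean of all screened compounds plus 3 SD, cut at about 10% in these data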;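 also: 0% = DMSO wells and 100% = sodium butyrate wells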
Numbers without * were called inactive; . = no result given.

SMILES	SMARCA2 activ	DAX1 inh	ssDAF12 agonist	hcDAF-12 act	hgDAF-12 ag
Clc1cccc(CN2CCCCCC2)c1	0	0	-1	-2	1
O=C(Nc1ccc(-c2cn3ccccc3n2)cc1)c1ccco1	4	4.3*	0	5	12*
Oc1ccc(-c2csc(-c3ccccc3)n2)cc1O	-2	0	0	1	7
CCC(C)Sc1nc2c([nH]c3ccccc32)c(=O)n1C (stereo not drawn)	-1	0	3.1*	4	4
CC(C)C[C@H](NC1(C(=O)NCCc2c[nH]c3ccccc23)CCC1)C(=O)NCCCc1ccccc1	.	.	-1	1	3
Cc1ccc([N+](=O)[O-])cc1-c1ccc(/C=N/NC(=O)CN2CCOCC2)o1	-4	0	0.9*	1	2
COc1ccccc1NS(=O)(=O)c1cccc(C(=O)OCc2nc3ccccc3s2)c1	-2	1	2.7*	5.6*	5
c1ccc2[nH]c(-c3cscn3)nc2c1	5	2	0	1	12*
CCOc1ccc(N/C=C/C(=O)c2ccc(OC)cc2)c([N+](=O)[O-])c1	6	2	-1	1	4
O=C(CCCCC(=O)Nc1c(I)cc(I)c(C(=O)O)c1I)Nc1c(I)cc(I)c(C(=O)O)c1I	0	0	1.9*	0	-2
Cc1ccccc1C(=O)NNC(=O)c1cccn1C	0	4.0*	0	3	4
Cc1[nH]nc(Nc2ccccc2)c1[N+](=O)[O-]	-4	0	-1	-1	4
C=CCC1(CC=C)CCCN1C(=O)C1CCC(=O)N(CCc2ccc(OC)cc2)C1 (stereo not drawn)	1	2	-1	4	13*
CC(C)NC(=O)C1C(c2ccc(C(F)(F)F)cc2)=Nc2ccccc2N1C(=O)c1ccccc1 (stereo not drawn)	-2	3	1.5*	4	6
CCN(CC)c1ccc(C(=O)NNC(=O)CCl)cc1	7	-2	-1	1	-1
COc1ccc(NC(=O)Cc2c(Sc3ccccc3)c3ccccc3n2C)cc1	3	1	0	4	0
O=C(Nc1nc2ncccn2c1-c1ccc(F)c(F)c1)c1ccccc1	-2	-2	-1	2	2
C/C(=N/NC(=O)CSc1nnc(SCc2ccc(C)cc2)s1)c1cccc(O)c1	-11	-2	-2	-3	0
O=C(N/N=C/c1cccnc1)c1cc(Br)ccc1O	1	1	-1	2	12*
CC(=O)N1CCN(C(=O)C2CCCN(C(=O)c3ccc4c(c3)NC(=O)CS4)C2)CC1 (stereo not drawn)	-4	0	-1	-2	-3
Cc1cc(C)n(CCN(C)C(=O)CCc2nnc(CCC3CCCCC3)o2)n1	0	2	1.2*	2	12*
CCOC(=O)c1cc(C#N)c(SCc2ccc(C#N)cc2)nc1C	-1	0	1.1*	3	0
CC(NC(=O)C12CC3CC(CC(C3)C1)C2)C(=O)NN=Cc1ccc([N+](=O)[O-])o1 (stereo not drawn)	-2	-3	1.6*	1	-7
Cc1ccc(NC(=O)c2snc3ccc(Cl)cc23)cc1C	7	2	0	6.0*	10
COC(=O)C1CN(C2CCCC2)CCS(=O)(=O)N1Cc1ccc(C)cc1 (stereo not drawn)	0	-2	-2	-2	-1
SMILES	SMARCA2 activ	DAX1 inh	ssDAF12 agonist	hcDAF-12 act	hgDAF-12 ag
COC(CNC(=O)c1ccc2nc3ccccc3c(=O)n2c1)OC	0	0	-1	5.7*	4
O=C(O)/C=C/C(=O)Nc1ccc(C(=O)c2ccccc2)cc1	3	1	0	-1	2
C=CCNC(=S)N(C)[C@H]1C[C@H]2c3[nH]c4cccc(-c5cccc(F)c5)c4c3CCN2C(=O)[C@H]1[C@H](C)O	0	0	-2	-4	4
O=C(CSc1ccccn1)Nc1nc2ccccc2s1	3	0	-2	5	10
COCc1cc(N2CCNC[C@@H]2C)ccc1N1CCS(=O)(=O)CC1	-2	0	-1	1	0
COc1cc(OC)c2c(=O)c3c(C(=O)O)c(O)ccc3oc2c1	-1	-3	-1	-1	-6
O=C(O)C1C=CCC(C(=O)O)C1 (stereo not drawn)	-2	0	2.4*	0	0
COc1ccccc1N=c1sc2ccccc2n1C	-1	0	-2	-1	-1
Cc1cccc(NC(=O)Nc2cccc3ccccc23)c1	0	0	-1	-2	2
CCN1CCN(Cc2ccc(OCc3ccccc3)cc2)CC1	4	2	-1	3	13*
CC1CCN(Cc2nc(-c3ccccc3)no2)CC1	5	1	-1	5	13*
Cc1cc2ccccc2n1CCNC(=O)c1ccccc1	4	1	0	4	1
CC(=O)c1cc(-c2ccc(-c3cc(C(=O)O)c4ccccc4n3)cc2)c(=O)n2c1CCC2	-3	0	-1	0	-3
O=C(COc1ccccc1F)N/N=C1\CCCc2ccccc21	2	2	0	5.8*	10
COc1ccc(C(C(=O)N(C)C2CCCC2)N(Cc2ccc(F)cc2)C(=O)c2csc(-c3ccccc3)n2)cc1OC (stereo not drawn)	-4	-1	-2	-3	-4
OC(CCN1CCCCC1)(c1ccccc1)C1CC2C=CC1C2 (stereo not drawn)	-3	1	-1	-1	1
CCCCC(=O)N[C@H]1CC[C@@]23CCCN2C(=O)CCC[C@H]3[C@H]1CCC	.	.	-1	0	0
CCSc1nc2c([nH]c3ccccc32)c(=O)n1C	-1	0	-1	3	-4
COc1ccc(CN2CCC(CNC(=O)Nc3ccccc3)CC2)cc1	-4	-1	-1	-2	8

Screening data deposited in PubChem BioAssay by The Scripps Research Institute Molecular Screening Center.
